# In the supplement of paper PMC12669032:
# A number with no mark means an inactive call.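 How the source made its calls: active = AUC reduced over 20% with Padj below 0.05 in at least 2 of 3 replicates; inactive = otherwise.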
# Key:
# Assay in all cases: growth AUC relative to DMSO control (median of replicates) (fraction); higher = more growth (less inhibition), active = hit call of the paper
# Conditions in all cases: 20 µM; 24 h
# Coprococcus comes = system: Coprococcus comes
# In short: (§1)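 Hourly OD600 readings over 24 h tracked anaerobic gut bacterial monocultures grown at 37 °C in mGAM from OD600 0.05 with 20 µM compound (1% DMSO). After the minimum OD was set to 0, area under the growth curve was normalised to the plate median of solvent-only wells, or to row and column medians on the industrial chemical plate. Values are medians of three biological replicates grown on separate days.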
# Escherichia coli ED1a = system: Escherichia coli ED1a
# In short: as §1
# Escherichia coli IAI1 = system: Escherichia coli IAI1
# In short: as §1
# Eubacterium rectale = system: Eubacterium rectale
# In short: as §1
# [1] = system: Fusobacterium nucleatum subsp. animalis
# In short: as §1
# Lactobacillus gasseri = system: Lactobacillus gasseri
# In short: as §1
# Lactobacillus paracasei = system: Lactobacillus paracasei
# In short: as §1
# Odoribacter splanchnicus = system: Odoribacter splanchnicus
# In short: as §1
# [2] = system: Parabacteroides distasonis
# In short: as §1
# Parabacteroides merdae = system: Parabacteroides merdae
# In short: as §1
# Roseburia intestinalis = system: Roseburia intestinalis
# In short: as §1
# Streptococcus salivarius = system: Streptococcus salivarius
# In short: as §1
Structure (SMILES),growth AUC (Coprococcus comes),growth AUC (Escherichia coli ED1a),growth AUC (Escherichia coli IAI1),growth AUC (Eubacterium rectale),growth AUC [1],growth AUC (Lactobacillus gasseri),growth AUC (Lactobacillus paracasei),growth AUC (Odoribacter splanchnicus),growth AUC [2],growth AUC (Parabacteroides merdae),growth AUC (Roseburia intestinalis),growth AUC (Streptococcus salivarius)
CC(C)C1(C)N=C(c2ncccc2C(=O)O)NC1=O (stereo not given),1.02,0.993,0.974,1.01,1.04,0.946,1.03,0.989,1.04,0.997,0.97,0.931
O=C(Nc1ccccc1)c1ccccc1I,1.05,1.04,1,0.97,1.04,1.09,0.96,0.989,0.991,1.01,1,1.03
COP(=O)(OC)OC=C(Cl)Cl,1.03,1.01,1.02,1.04,1.09,0.912,1.04,1.01,1.05,1.01,0.985,1.03
CCOC(=O)CC(SP(=S)(OC)OC)C(=O)OCC (stereo not given),0.984,0.975,1.02,1.07,0.977,0.917,1.13,1.07,0.959,1.01,0.99,0.939
CCOP(=O)(N=C1SCC(C)S1)OCC (stereo not given),1.03,1.02,0.951,1.1,1.09,0.985,0.971,1.04,0.977,0.976,0.969,0.987
Cl.NC1=NCCN1Cc1ccc(Cl)nc1,1.13,1.04,1.03,0.945,1.06,1.02,1.06,0.507 (active),1.02,1.05,0.963,1.01
C[C@H]1[C@H](c2ccc(Cl)cc2)SC(=O)N1C(=O)NC1CCCCC1,1.03,1,0.996,1.05,1.07,0.791,1.03,0.832,0.725,0.947,0.922,0.985
Nc1nc(N)nc(Cl)n1,1.02,1.04,1.01,0.971,1.08,1.02,0.991,1,1.01,1.02,1.05,1.03
CNC(=O)CSP(=S)(OC)OC,1.01,0.977,0.959,1.06,0.957,0.911,0.962,0.954,0.9,0.979,0.982,0.968
CC1(C)OC(c2ccco2)CN1C(=O)C(Cl)Cl (stereo not given),1.03,1.01,0.994,0.803,0.934,1.07,0.976,1.05,0.99,0.968,1.03,1.01
CNC(=O)Oc1cccc2ccccc12,1.03,1.01,0.982,1.05,1.03,0.907,1.1,1.05,0.944,1,0.973,1.03
Clc1ccc(C2(Cn3cncn3)CC(Br)CO2)c(Cl)c1 (stereo not given),0.997,0.989,1,0.806,0.914,0.891,0.987,0.961,0.952,0.924,0.99,0.988
O=C1C(Cl)=C(Cl)C(=O)c2ccccc21,1.05,1.02,0.973,1.34,1.02,0.929,0.941,0.797,0.938,0.967,1.13,0.955
CNC(=O)/C(=N\OC)c1ccccc1Oc1ccccc1,1.01,1.01,1,0.963,0.974,1.05,0.986,0.961,1.02,0.99,0.995,0.999
CC(C)(C)c1cc([N+](=O)[O-])cc([N+](=O)[O-])c1O,0.859,0.93,0.923,0.908,0.638,0.852,0.859,0.722,0.83,0.942,0.802,0.848
C=CCOC(=O)C(C)(C)OC(=O)c1cc(-n2c(=O)cc(C(F)(F)F)n(C)c2=O)ccc1Cl,1,0.998,1.02,1.05,1.09,0.871,1.01,0.913,0.811,0.962,0.994,0.98
CCOP(=S)(NC(C)CC)Oc1cc(C)ccc1[N+](=O)[O-] (stereo not given),0.967,0.97,0.964,0.919,0.865,0.974,0.984,0.904,0.733 (active),0.967,1.01,0.976
CNC(=O)Oc1cccc2c1OC(C)(C)C2=O,1.05,1.03,1.02,1.04,1.15,0.878,1.04,1.02,0.955,0.99,0.994,0.924
CC(C1CC1)C(O)(Cn1cncn1)c1ccc(Cl)cc1 (mixture of isomers),0.936,1.01,0.971,1.02,1.09,0.975,1.06,0.8,1.01,0.988,1.06,0.973
CCOP(=S)(OCC)Oc1ccc([N+](=O)[O-])cc1,0.997,1,0.979,1.09,1.11,0.98,1.04,1.02,0.964,0.994,1.01,0.93
COP(=O)(OC)C(O)C(Cl)(Cl)Cl (stereo not given),1.03,1.02,1.01,1.08,0.973,1,1.02,0.965,1.04,1,1,1.02
CCSCCSP(=S)(OC)OC,1.1,1.01,1,0.899,1.05,1.06,1.01,1.07,1.05,0.988,1.03,1.02
CC(C)c1ccc(NC(=O)N(C)C)cc1,0.979,0.972,0.97,1.05,1.07,0.934,0.98,1.12,0.998,0.935,0.95,0.956
N#Cc1nn(-c2c(Cl)cc(C(F)(F)F)cc2Cl)c(N)c1SC(F)(F)F,0.857,1.02,0.985,0.687 (active),0.96,0.729 (active),1.04,0.571 (active),0.751 (active),0.868,0.558 (active),0.75 (active)
Cc1cc(C)c(C2=C(OC(=O)CC(C)(C)C)C3(CCCC3)OC2=O)c(C)c1,0.974,1.02,1.03,1.04,1.09,0.918,1.14,0.978,0.772 (active),1.04,0.989,0.991
